Rows were chosen to be rich in hits. Some 2.9% of all compounds tested hit in one or more screens of this group.
DRD3 agonist – agonists of human D3 dopamine receptor | max activation, % | AID 652048 | P35462 | hit rate 0.58% among 410,000 | D3R DiscoveRx beta-arrestin cells, luminescence, 90 min; in the data active = max activation above about 30%; note: 0% is about no effect
Target sequence (P35462 whole entry, looked up): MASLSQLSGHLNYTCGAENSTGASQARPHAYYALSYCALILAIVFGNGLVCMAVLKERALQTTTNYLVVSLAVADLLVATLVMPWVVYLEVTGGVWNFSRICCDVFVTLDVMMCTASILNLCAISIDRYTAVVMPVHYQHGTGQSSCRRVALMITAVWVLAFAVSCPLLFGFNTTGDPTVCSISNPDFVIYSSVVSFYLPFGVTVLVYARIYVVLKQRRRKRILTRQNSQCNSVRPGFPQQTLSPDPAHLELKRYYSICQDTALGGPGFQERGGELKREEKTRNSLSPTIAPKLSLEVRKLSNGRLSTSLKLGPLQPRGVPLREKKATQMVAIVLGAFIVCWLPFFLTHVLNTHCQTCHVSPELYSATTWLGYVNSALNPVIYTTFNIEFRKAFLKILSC
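Agonist-mode cell screen: cells plated at 1500/well and incubated overnight at 37 °C, then exposed to library compounds for 90 min at 37 °C. Detection reagent was added for 30–60 min at room temperature, and luminescence was read.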
TRPML1 agonist – agonists of human TRPML1 channel. activation, % (test concentration not listed). hit rate 0.12% among 410,000. Q9GZU1. TRPML1-expressing cells, Ca2+ dye fluorescence, FDSS; in the data active = activation above about 50%; inconclusive = mostly about 30% to 49%; note: 0% is about no effect
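Tet-induced TRPML1-DL cells, 1,500 per well, cultured overnight, were loaded with a no-wash Ca2+ dye for 45–90 min. Calcium fluorescence was recorded on the FDSS for 110 s after compound addition, before the EC80 agonist (4 uM 54-4) was added.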
TRPML1 blocker – human mucolipin-1 channel inhibition; Q9GZU1; TRPML1-inducible cells, Ca2+ dye fluorescence, FDSS; hits give low values; inhibition of EC80 agonist-evoked calcium signal; activity change, negative = inhibition, % (test concentration not listed); hit rate 0.02% among 390,000; AID 624415; in the data active = activity change below about -50%; inconclusive = between about -30% and that limit;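 note: stimulus is agonist 54-4 at its EC80 concentration; % is set by controls: 0 for no effect and ±100 for the full control effect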
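TRPML1-DL cells, Tet-induced overnight (~16 h, 37 °C) at 1,500 cells/well, were loaded with Ca8 no-wash dye plus quencher for 45-90 min at room temperature. Compounds were pinned during FDSS kinetic reading; agonist 54-4 at EC80 (4 uM final) then added.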
DRD3 antagonist – D3 dopamine receptor (human) antagonism; D3R cells, DiscoveRx beta-arrestin luminescence, antagonist mode; hits give low values; max response, negative = inhibition, %; hit rate 2.5% among 360,000; AID 652054; in the data active = max response below about -50%; inconclusive = no clear call, values can overlap the other calls; note: % is set by controls: 0 for no effect and ±100 for the full control effect
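Cells expressing the human receptor were seeded at 1500 cells/well, incubated overnight at 37 degrees C in 5% CO2, then exposed to library compounds with dopamine controls for 90 minutes at 37 degrees C before luminescent detection.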
* = called active by the depositor; ? = inconclusive; nt = no result given; ! = not active in a repeat.

SMILES	DRD3 agonist	TRPML1 agonist	TRPML1 blocker	DRD3 antagonist
Oc1cccc2c(CC(O)c3c[nH]c4ccccc34)ccnc12 (configuration not stated)	nt	0	nt	nt
CCc1ccc(-n2nc(CO)c(C(=O)NCc3ccccn3)n2)cc1	-3	2	18	nt
CCc1nonc1NC(=O)c1oc2cc(Br)ccc2c1C	0	2	33	0
CCc1nc2ccc(C(=O)NC3CCN(Cc4ccccc4)CC3)cn2c1N(C)Cc1cc2ccccc2s1	-10	-1	nt	-68*
COc1ccc(CC2(CO)CCN(Cc3cc4ccccc4o3)CC2)cc1	25	0	13	-56*
CCc1ccc2c(c1)CCCN2C(=O)c1ccccc1C(=O)O	-50	-1	7	-68*
CCOC(=O)Cn1nc2oc(=O)c(CCN3CCN(c4ccccc4OC)CC3)c(C)c2c1C	-7	0	-11	-108*
O=C1c2ccccc2NC(c2cn[nH]c2-c2ccccc2)N1O (configuration not stated)	10	2	-58*	3
CC(CN(C)C)CN1c2ccccc2S(=O)(=O)c2ccccc21 (configuration not stated)	-11	nt	nt	nt
S=c1[nH]nc(COc2ccc3ccccc3c2)o1	0	1	35	-62*
C#CCN(C#N)c1nc(NCC)nc(NC(C)C)n1	-4	0	-6	-6
O=C(Nc1ccccc1F)C(Cc1ccccc1)N1Cc2ccccc2C1=O (configuration not stated)	-14	3	59	nt
CCOC(=O)CC(NC(=O)CCc1c(C)nc2c(-c3ccccc3)c(C)nn2c1C)c1ccc(C)cc1 (configuration not stated)	6	0	-21	nt
CCOc1cc(CNC(=O)c2ccc(Cn3c(=O)c4cccn4c4cccnc43)cc2)ccc1OC	4	0	12	nt
O=C(NCc1cc(C(F)(F)F)ccc1Cl)c1cccc2c1C(=O)c1ccc(N3CCC(Cc4ccccc4)CC3)cc1S2(=O)=O	47*	1	-2	5
Cc1ccc(OCCC(=O)OCC(=O)NCCNC(=O)COC(=O)CCOc2ccc(C)cc2)cc1	3	0	13	-61*
CCOC(=O)C(=Cc1ccc(-n2cncn2)cc1)C(=O)OCC	-17	0	1	-64*
COc1cccc2c1OCC(CN1CCN(Cc3ccccc3F)C(CCO)C1)=C2 (configuration not stated)	-25	0	28	-8
CCOC(=O)CSC1=C(C#N)C(=O)NC(c2ccc(OC)c(OC)c2)S1 (configuration not stated)	-1	1	24	-67*
O=C(c1ccncc1)N1CCN(C(=O)c2cccs2)CC1	12	0	1	22
Oc1ccccc1N1CCN(CC(O)COCc2ccccc2Cl)CC1 (configuration not stated)	29	1	-18	-53*
Cc1ccc(C)c(NC(=O)CSc2c3c(nc4ccc(Cl)cc24)CCCC3)c1	43*	-1	1	nt
Cc1cc(C)cc(N2CCCC2=O)c1	-9	0	-18	17
COCCCNC(=O)c1sc2nc(C)c(C(=O)Nc3ccc(C)cc3C)c(-c3ccccc3Cl)c2c1N	5	-1	5	nt
Cc1cc2cc(CN(CCN(C)C)C(=S)NCc3ccco3)c(=O)[nH]c2cc1C	-11	1	-20	-27
SMILES	DRD3 agonist	TRPML1 agonist	TRPML1 blocker	DRD3 antagonist
O=C(NCc1ccccc1)c1cccc(COc2ccccc2Cl)c1	-1	1	1	-18
Cc1ccc(S(=O)(=O)Oc2ccc(C3C4=C(CCCC4=O)OC4=C3C(=O)CCC4)cc2)cc1	-5	2	0	19
O=S1(=O)C2CC3C=CC2(CN1Cc1ccccc1)O3 (configuration not stated)	nt	3	-1	nt
CCOC(=O)c1ccc(CN(Cc2ccc(F)cc2)S(=O)(=O)c2ccc(F)c(C(=O)Nc3cc(Cl)ccc3OC)c2)cc1	4	1	-5	nt
COc1ccc2[nH]c(=O)c(-c3noc(-c4ccccc4)n3)cc2c1	5	1	-8	41
O=C(CCN1CCN(c2ccccc2)CC1)NNC(=O)c1ccccc1	8	0	5	-54*
C=C1C=C(C(F)(F)F)n2ncc(C(=O)NCc3ccc(F)cc3)c2N1	nt	-1	nt	nt
ClC(CCN1CCN(Cc2ccccc2)CC1)c1ccccc1 (configuration not stated)	-49	-1	16	-64*
O=C1c2ccccc2S(=O)(=O)c2cc(C(=O)N(c3ccccn3)c3ccccn3)ccc21	10	64*	-6	12
COc1ccc(CCNC(=O)c2c(O)c3cc(OC)c(OC)cc3[nH]c2=O)cc1OC	-4	-1	-29	-4
O=C(CCN1C(=O)/C(=C\c2cccs2)SC1=S)Nc1nccs1	13	0	-8	-52*
CN(C)c1ccc(Cc2cc3c(O)ccc(O)c3cc(Cc3ccc(N(C)C)cc3)c2=O)cc1	-2	1	18	-51*
